± gives the standard deviation.
System: OVCAR-3-derived ovarian cancer stem-like cells (spheroids)
Experiment: cell growth relative to untreated control; higher = more growth (less inhibition)
Conditions: 2.29 µM; 96 h
Outline: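 Viability of stem-like cells from OVCAR-3 spheroids was assessed with TOX8 resazurin fluorescence at ex 560/em 590 nm. The cells had been trypsin-dissociated, seeded at 50,000 cells/mL in stem cell medium in ultra-low attachment 96-well plates and preincubated 24 h, then treated with compounds at 2.29 uM for 96 h at 37°C, 5% CO2, in 4 replicate wells, with fluorescence read after 4 h. Results were converted to percent growth against untreated wells after blank subtraction and Grubbs outlier removal.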

Structure (SMILES)	cell growth [%]
Nc1nncs1	98.4 ± 22
Cc1ccc(S(=O)(=O)c2ccc([N+](=O)[O-])o2)cc1	47.4 ± 31
CC[C@@]1(O)C[C@H](O[C@H]2C[C@H](N(C)C)[C@H](O[C@H]3C[C@H](O)[C@H](O[C@H]4C[C@H](O)[C@H](O)[C@H](C)O4)[C@H](C)O3)[C@H](C)O2)c2c(cc3c(c2O)C(=O)c2c(O)ccc(O)c2C3=O)[C@H]1C(=O)OC	78.9 ± 26
N[C@@H](CSC(c1ccccc1)(c1ccccc1)c1ccccc1)C(=O)O	34.8 ± 6.7
COc1cc(OC)c(OC)cc1/C=C/c1ccnc2ccccc12	75.8 ± 10
C/C(=N\NC(=S)N1CCN(C2CCCCCC2)CC1)c1ccccn1	14.7 ± 7.5
Cc1ccc(S(=O)(=O)NC(=O)NC2=NC(C)(C)N(c3ccc(Cl)c(Cl)c3)C(N)=N2)cc1	84.1 ± 23
Cc1cc(O)c2c(c1)C(=O)c1cc(O)cc(O)c1C2=O	107 ± 17
COc1cc(C[C@H]2c3cc(OC)c(OC)cc3CCN2C)c(Oc2cc3c(cc2OC)-c2c(OC)c(OC)cc4c2[C@H](C3)N(C)CC4)cc1OC	77.8 ± 11
NC(N)=NCCCS(=O)(=O)Nc1ccc(Nc2c3ccccc3nc3cc([N+](=O)[O-])ccc23)cc1	127 ± 32
COCCOC1=C(Cl)C(=O)c2c(O)ccc(O)c2C1=O	114 ± 18
Clc1cc2nc[nH]c2cc1Cl	102 ± 31
CCOC(=O)c1ccc(N=Cc2ccc(N(CCC#N)CCC#N)cc2)cc1	101 ± 20
CCN(CC)CCNc1ccc(CO)c2sc3ccccc3c(=O)c12	99 ± 39
COc1cccc(/C=N\NC(=O)C(C)SC(C)C(=O)N/N=C/c2cccc(OC)c2)c1 (centres undefined)	100 ± 33
CCC1CN2CCc3cc(OC)c(OC)cc3C2CC1CC1c2cc(OC)c(OC)cc2CCN1C(=O)C1CCCN1C(=O)OCc1ccccc1 (centres undefined)	122 ± 21
CCN(CC)CCCC(C)Nc1c2ccc(Cl)cc2nc2ccc(OC)cc12 (centres undefined)	37.6 ± 6.1
O=C1Nc2ccc(Br)cc2/C1=C\C(=O)c1ccccc1	96.9 ± 11
C1CN(c2nnc(N3CCC3)nn2)C1	104 ± 18
O=[N+]([O-])c1cccc2c(N=Nc3ccc4ccccc4c3O)c(O)cc(S(=O)(=O)O)c12	74.2 ± 40

Structure (SMILES)	cell growth [%]
CC1(C)C(O)OC(O)C1(C)C (centres undefined)	9.3 ± 2
NC(N)=N/N=C(\c1ccc(Cl)cc1)C1CC1	200 ± 43
CCOC(=O)C(C)NC(=O)N(C)C12CC3CC(CC(C3)C1)C2 (centres undefined)	8 ± 3.5
Nc1nc(SCc2ccccc2Cl)c2[nH]cnc2n1	106 ± 13
C[C@@H]1CC[C@H]2C(C)(C)[C@H]3C[C@@]12CC[C@@]3(C)O	48.3 ± 7
CC(=O)NCCCCCCNC(C)=O	119 ± 7.8
CC1=CC(C)(C)N=C2SC(c3ccc(N)cc3)=NN12	112 ± 28
CC(C)(C)CC(C)(C)NCC(O)COc1ccc(C(C)(C)c2ccc(OCC(O)CNC(C)(C)CC(C)(C)C)cc2)cc1 (centres undefined)	7.1 ± 2.1
CCCCCCCCCCCCCCCCOP(=O)([O-])OCC[N+](C)(C)C	85.9 ± 16
O=C(NC1=C(Cl)C(=O)c2ccccc2C1=O)C(=O)C(C(=O)c1ccc2ccccc2c1)C1OC(=O)c2ccccc21 (centres undefined)	89.6 ± 20
O=C1NC(=O)[C@H]2[C@H]3C=C[C@@H]([C@@H]12)[C@@H]1[C@H]2C(=O)NC(=O)[C@H]2[C@H]31	121 ± 29
NC(=S)NN=Cc1ncccc1O	95.3 ± 16
CCCCCC(/C=C/[C@@H]1CC(=O)C[C@H]1O[Si](C)(C)C(C)(C)C)OCOCCOC (some centres undefined)	110 ± 24
CN(C)C(=S)/N=c1\ss/c(=N\C(=S)N(C)C)n1-c1ccc2c(c1)OCO2	76.4 ± 5.8
O=c1oc2cc(O)ccc2c2oc3cc(O)ccc3c12	124 ± 31
NC(=O)C1=C[C@H]2[C@H]3C=C[C@@]2(O)C(=O)O[C@@H]3O1	91.3 ± 15
CNC(=O)c1cc(NC(=O)N(CCC#N)CCN(C(=O)N[C@@H](Cc2ccccc2)C(=O)N[C@@H](CC(C)C)C(=O)NC)c2ccccc2)ccc1OC	98.9 ± 15
CCC1=C(C[C@H]2NCCc3cc(OC)c(OC)cc32)C[C@H]2c3cc(OC)c(OC)cc3CCN2C1	21.1 ± 7.4
COc1ccc(/C(=N/O)C(c2ccc(OC)cc2)C2C(=O)Oc3ccccc32)cc1 (centres undefined)	73.1 ± 14

From the supplement of paper PMC3484114
